# Source: PubChem BioAssay (EPA / NIEHS)
# Several values for one entry are separate records, joined by “and”; a condition that tells them apart may be missing. Identical values can stand only once. Some structures have more than one record in an assay (separate samples or runs), and their calls can disagree. Activity calls are given as the source filed them. The calls were made as follows: active = hit-call score of the fitted dose curve at least 0.9, where 1 is the maximum; inactive = score below 0.9.
# Read-out: Interferon-gamma inducible Protein 10 (IP10), CXCL10 (gene 3627)
# Assay: BSK_hDFCGF_IP10: BioMAP Diversity Plus: hDFCGF Assay for Interferon-gamma inducible Protein 10 (IP10) Biomarker Activity (AID 2283053)
# Conditions: primary human foreskin fibroblasts; actives raise or lower the signal
# Experimental: BSK_hDFCGF is a cell-based, multiplexed-readout assay that uses foreskin fibroblast, a human skin primary cell, with measurements taken at 24 hours after chemical dosing in a 96-well plate.BSK_hDFCGF_IP10 is an assay component measured in the BSK_hDFCGF assay. It measures IP-10 antibody related to regulation of gene expression using ELISA technology.Data from the assay component BSK_hDFCGF_IP10 was analyzed into 1 assay endpoint. This assay endpoint, BSK_hDFCGF_IP10, was analyzed with bidirectional fitting relative to DMSO as the negative control and baseline of activity. Using a type of binding reporter, gain or loss-of-signal activity can be used to understand changes in the signaling as they relate to the gene CXCL10. Furthermore, this assay endpoint can be referred to as a primary readout, because this assay has produced multiple assay endpoints where this one serves a signaling function. To generalize the intended target to other relatable targets, this assay endpoint is annotated to the cytokine intended target family, where the subfamily is chemotactic factor.
# The levels of cell surface (or secreted, indicated by the prefix "s") biomarker endpoints were measured by ELISA. Overt cytotoxicity to cells in confluent adherent cultures (all systems other than the BT system) was assessed by measuring total protein levels using sulforhodamine B (SRB) staining in parallel cultures at the time of biomarker measurements, indicated as SRB endpoints. For proliferation assays for adherent cell types, individual cell types are cultured at sub-confluence and relative cell numbers quantified by SRB staining at time points optimized for each system (48 h: 3C and CASM3C systems; 72 h: BT and HDF3CGF systems; 96 h: SAg system). SRB was performed by staining cells with 0.1% SRB after fixation with 10% TCA and reading wells at 560 nm.Viability and proliferation of PBMC (T cells) was quantified by Alamar Blue reduction for the SAg and BT systems. For PBMC viability (referred to as PBMC Cytotoxicity within the assay endpoint names), cells were plated (75,000/well in a 96-well plate) and then chemical samples added for 1 h before addition of activators, SEB and TSST-1 (20 ng/mL final concentration each). Cells were incubated for 90 h. Then, Alamar Blue (20 uL/well) (Invitrogen, Cat DAL1100) was added for 6 h, and the plates were read with a fluorescence microplate reader at 546/580 nm (excitation/emission). For PBMC proliferation, cells were plated and activated as above but incubated for only 16 h prior to addition of Alamar Blue. Plates were read after 6 h.
SMILES,outcome,AC50
COc1nc(NC(C)C)nc(NC(C)C)n1,inactive,–
CCOC(=O)CC(SP(=S)(OC)OC)C(=O)OCC (stereo not given),inactive,–
O=C(Nc1ccccc1)Nc1ccnc(Cl)c1,inactive,–
N#CC(CCc1ccc(Cl)cc1)(Cn1cncn1)c1ccccc1 (stereo not given),inactive,–
CCCCOC(=O)c1ccccc1C(=O)OCCCC,–,13.9 µM (active) and 11.8 µM (active)
C#CCOS(=O)OC1CCCCC1Oc1ccc(C(C)(C)C)cc1 (stereo not given),–,7.97 µM (active)
COc1nc(C)nc(NC(=O)NS(=O)(=O)c2ccccc2Cl)n1,inactive,–
N#Cc1nn(-c2c(Cl)cc(C(F)(F)F)cc2Cl)c(N)c1S(=O)C(F)(F)F (stereo not given),–,2.24 µM (active)
CON(C)C(=O)Nc1ccc(Cl)c(Cl)c1,inactive,–
CC(C)(C)c1ccc(CSc2cnn(C(C)(C)C)c(=O)c2Cl)cc1,inactive,–
Oc1ccccc1-c1ccccc1,inactive,–
O=C(O)c1nc(Cl)ccc1Cl,inactive,–
COc1nc(C)nc(NC(=O)NS(=O)(=O)c2ccccc2CCC(F)(F)F)n1,–,148 nM (active) and 33.8 µM (active) and 3.97 µM (active)
CCOP(=S)(OCC)SCn1c(=O)oc2cc(Cl)ccc21,inactive,–
CS/C(C)=N/OC(=O)N(C)SN(C)C(=O)O/N=C(\C)SC,–,8.62 µM (active)
CCNc1nc(Cl)nc(NC(C)C)n1,inactive,–
CCCN(CCC)c1c([N+](=O)[O-])cc(S(N)(=O)=O)cc1[N+](=O)[O-],inactive,32.5 µM (active) and 31.4 µM (active)
CC1=C(C(=O)Nc2ccccc2)SCCO1,inactive,–
CCNc1nc(Cl)nc(NCC)n1,inactive,–

SMILES,outcome,AC50
CNC(=S)S,–,20 µM (active)
CC(Oc1ccc(Cl)cc1Cl)C(=O)O (stereo not given),inactive,–
Fc1ccc(Oc2ccnc3cc(Cl)cc(Cl)c23)cc1,–,24.3 µM (active)
Cc1c(F)c(F)c(COC(=O)C2C(/C=C(\Cl)C(F)(F)F)C2(C)C)c(F)c1F (stereo not given),inactive,–
CCCCC(CC)COC(=O)c1ccccc1C(=O)OCC(CC)CCCC (stereo not given),–,16.6 µM (active)
CC(C)Oc1cc(-n2nc(C(C)(C)C)oc2=O)c(Cl)cc1Cl,–,29.8 µM (active)
OC(c1ccc(Cl)cc1)(c1cncnc1)c1ccccc1Cl (stereo not given),inactive,–
COP(=S)(OC)Oc1nc(Cl)c(Cl)cc1Cl,–,25.4 µM (active)
Cc1cc(Cl)ccc1OCC(=O)O,inactive,–
CCOC(=O)C(Cl)Cc1cc(-n2nc(C)n(C(F)F)c2=O)c(F)cc1Cl (stereo not given),inactive,–
COC(=O)C=C(C)OP(=O)(OC)OC,inactive,–
COC(=O)C(C)Oc1ccc(Oc2ccc(Cl)cc2Cl)cc1 (stereo not given),inactive,–
COC(=O)N(OC)c1ccccc1COc1ccn(-c2ccc(Cl)cc2)n1,inactive,–
C=CCC1=C(C)C(OC(=O)C2C(C=C(C)C)C2(C)C)CC1=O (stereo not given),–,31.7 µM (active) [middle of 4 runs]
CNC(=O)ON=CC(C)(C)SC,–,5.4 µM (active)
CO/C=C(/C(=O)OC)c1ccccc1Oc1cc(Oc2ccccc2C#N)ncn1,inactive,12.1 µM (active)
Cc1ccc(-c2c(Cl)nc(C#N)n2S(=O)(=O)N(C)C)cc1,–,6.3 µM (active)
N#Cc1cc(Br)c(O)c(Br)c1,–,10.9 µM (active)
COP(N)(=O)SC (stereo not given),inactive,–
